Test [1] has as its target Thyrotropin receptor (Homo sapiens) (UniProt P16473). Put plainly: qHTS assay to identify small molecule antagonists of the thyroid stimulating hormone receptor (TSHR) signaling pathway (AID 1259385; calls by dose curve; note: nearly all actives have a fitted effect of over 20% in size). The procedure, abridged: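 TSHR-HEK293 cells were plated and held 18 h at 37C/5% CO2, then given compound plus Ro20-1724 and stimulated with TSH at 1.5 ng/mL final. After 30 min at room temperature, cAMP was detected with cAMP-d2/anti-cAMP-cryptate (1 h) by fluorescence.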

The nature of test [2]: qHTS assay to identify small molecule agonists of the estrogen receptor alpha (ER-alpha) signaling pathway in the presence of an antagonist - cell viability counter screen (AID 1259386).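 Note: cells exposed to compounds for 22 h at 37 °C before the viability read; nearly all actives have a fitted effect of over 30% in size.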 Note: potency is the fitted concentration of half-maximal effect. In a few lines:
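Read-out: CellTiter-Fluor fluorescence after 1hr reagent incubation, measured in the same wells as the luciferase readout. VM7Luc4E2 cells were exposed to 15 compound concentrations with 10.0nM ICI-182,780 for 22hr at 37C.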

The target of test [3] is Progesterone receptor (Homo sapiens) (UniProt P06401). Put plainly: qHTS assay to identify small molecule agonists of the progesterone receptor (PR) signaling pathway (AID 1346784; calls by dose curve; note: nearly all actives have a fitted effect of over 30% in size). In a few lines:
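Agonist mode, quantitative HTS format in a HEK 293T line expressing a UAS-controlled beta-lactamase reporter; 16 hr compound exposure at 37C in 2% charcoal-stripped FBS, then LiveBLAzer B/G FRET fluorescence.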

The target is the same in test [4]. The test can be described thus: qHTS assay to identify small molecule antagonists of the progesterone receptor (PR) signaling pathway (AID 1346795; active = well fitted inhibition curve with a large enough effect in the signal ratio in the repeat runs, not every such curve was filed as active; the % refers to the signal ratio; note: potency is the fitted concentration of half-maximal effect). In a few lines: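 HEK293T PR-UAS-bla reporter cells in charcoal-stripped serum (2%) received compound after a 6 hr settling period, followed by R5020 agonist at 1 nM final; 16 hr incubation preceded the FRET substrate step and fluorescence measurement.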

A short description of test [5]: qHTS assay to identify small molecule antagonists of the progesterone receptor (PR) signaling pathway - cell viability counter screen (AID 1346798). Note: nearly all actives have a fitted effect of over 50% in size. Note: potency is the fitted concentration of half-maximal effect. In a few lines: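 Same-well multiplex: after 16 hr at 37C with compound and R5020 stimulation, HEK293T cells carrying a UAS-bla reporter received LiveBLAzer substrate (2 hr RT), then CellTiter-Glo (30 min RT) for luminescent viability.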

A short description of test [6]: qHTS assay to identify small molecule agonists of the progesterone receptor (PR) signaling pathway - cell viability counter screen (AID 1346799; calls by dose curve; note: nearly all actives have a fitted effect of over 45% in size; note: potency is the fitted concentration of half-maximal effect). In a few lines:
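Counter screen for cytotoxicity: compound-treated PR-UAS-bla HEK293T cells (16 hr, 37C, 5% CO2) were assayed with CellTiter-Glo, luminescence measured after 30 min at room temperature.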

Test [7] in a line: qHTS assay to identify small molecule antagonists of the TGF-beta/Smad signaling pathway - cell viability counter screen (AID 1346824). Note: nearly all actives have a fitted effect of over 50% in size. In a few lines: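 SBE-bla HEK 293T cells were plated overnight at 37 C, then given compounds in DMSO plus TGF-beta1 (added as 0.25 ng/mL solution) for 5 hr. After the bla read, CellTiter-Glo was added to the same wells and luminescence read after 30 min at room temperature.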

A short description of test [8]: qHTS assay to identify small molecule agonists of the TGF-beta/Smad signaling pathway - cell viability counter screen (AID 1346829). Note: top concentration of the series differs between compounds; nearly all actives have a fitted effect of over 45% in size. The procedure, abridged: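 CellTiter-Glo luminescence readout; SBE-bla HEK 293T cells, overnight plating, compound 5 hr at 37 C/5% CO2, then bla substrate 2 hr RT, then CellTiter-Glo 30 min RT.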
Test [9] in a line: qHTS assay to identify small molecule agonists of the TGF-beta/Smad signaling pathway (AID 1346859; active = well fitted activation curve with a large enough effect in the signal ratio in the repeat runs, not every such curve was filed as active; the % refers to the signal ratio; note: series mostly up to about 77 µM). In a few lines: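 Smad-responsive beta-lactamase reporter cells (HEK 293T) received compounds from DMSO stocks after overnight attachment, were incubated 5 hr, then treated 2 hr with FRET substrate before dual-emission fluorescence measurement (405 nm excitation).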
Test [10] has as its target Thyrotropin-releasing hormone receptor (Homo sapiens) (UniProt P34981). The test can be described thus: qHTS assay to identify small molecule antagonists of the thyrotropin-releasing hormone receptor (TRHR) signaling pathway (AID 1346877; active = well fitted inhibition curve with a large enough effect in the repeat runs, not every such curve was filed as active; note: series mostly up to about 51 µM). In a few lines: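 HEK293/TRHR cells, 18 h, 37 °C; Ca2+ dye 2 h; cpd 5 min RT; TRH 1 nM final; fluorescence read 3 min, 1 s intervals; 15 concs, triplicate.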

Test [11] shares this target. The test can be described thus: qHTS assay to identify small molecule agonists of the thyrotropin-releasing hormone receptor (TRHR) signaling pathway (AID 1346891; calls by dose curve;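 note: HEK293 cells expressing TRHR with calcium dye readout; series mostly up to about 58 µM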). In a few lines: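 Agonist-mode calcium mobilisation screen: TRHR-transfected HEK293 cells cultured overnight (18 h), dye-loaded for 2 h at 37 °C, exposed to compounds, and monitored by fluorescence for 3 min.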

Test [12] in a line: Human pregnane X receptor (PXR) small molecule agonists, qHTS cell viability counter screen (AID 1346977). Note: nearly all actives have a fitted effect of over 50% in size. Note: potency is the fitted concentration of half-maximal effect. In a few lines:
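Measures live-cell protease fluorescence (CellTiter-Fluor) in PXR-Luc HepG2 cells treated 24hr with compounds at 37C. Cells had 5hr to attach before pin transfer of DMSO solutions.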

The nature of test [13]: Caspase-3/7 induction in HepG2 cells by small molecules, qHTS assay (AID 1346978). Note: nearly all actives have a fitted effect of over 15% in size. The procedure, abridged:
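Wild-type HepG2 cells (2,000/well) were settled 5 h at 37 C, 5% CO2, then exposed to compounds in DMSO for 17 h. Caspase-3/7 activity was read by luminescence 30 min after adding Caspase-Glo 3/7 reagent at room temperature.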

Test [14] can be described thus: Caspase-3/7 induction in CHO-K1 cells by small molecules, qHTS cell viability counter screen (AID 1346979). Note: nearly all actives have a fitted effect of over 35% in size. Note: potency is the fitted concentration of half-maximal effect. The procedure, abridged: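 In the same wells as the caspase read, viability of compound-treated wild-type CHO-K1 cells was assessed using CellTiter-Fluor, added after 16hr at 37C and measured by fluorescence following 1hr further incubation.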
Test [15] in a line: Caspase-3/7 induction in CHO-K1 cells by small molecules, qHTS assay (AID 1346980). Note: nearly all actives have a fitted effect of over 15% in size. In a few lines: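 Wild-type cells were seeded at 1,500 per well and settled 5 hr at 37 C, 5% CO2, then exposed to DMSO-dissolved compounds for 17 hr. Caspase-Glo 3/7 reagent was added, and luminescence was read after 30min at room temperature.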
A short description of test [16]: Caspase-3/7 induction in HepG2 cells by small molecules, qHTS cell viability counter screen (AID 1346981). Note: nearly all actives have a fitted effect of over 30% in size. Note: potency is the fitted concentration of half-maximal effect. In a few lines: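 Fluorescence read-out of live-cell protease activity (CellTiter-Fluor) after 1 hr with reagent. This was measured in the same wells as the caspase-3/7 luminescence, on HepG2 cells exposed to DMSO-dissolved compounds for 16 hr at 37 C.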
The target in test [17] is Nuclear receptor subfamily 1 group I member 2 (Homo sapiens) (UniProt O75469). Put plainly: Human pregnane X receptor (PXR) small molecule agonists, qHTS assay (AID 1346982). Note: nearly all actives have a fitted effect of over 35% in size. Note: potency is the fitted concentration of half-maximal effect. The procedure, abridged:
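HepG2 PXR-Luc reporter line, 5% charcoal-stripped FBS; 5 hr pre-incubation, compound (DMSO) 24 hr at 37 C/5% CO2; ONE-Glo 30 min RT; luminescence read-out.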

In test [18] the target is Nuclear receptor subfamily 1 group I member 2 (Rattus norvegicus) (UniProt Q9R1A7). Put plainly: Rat pregnane X receptor (rPXR) activation by small molecules, qHTS assay (AID 1346983). Note: nearly all actives have a fitted effect of over 20% in size. To be noted: rPXR luciferase reporter cells, One-Glo luminescence, 24 h; max activation: active compounds read high. The procedure, abridged: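 Cell-based rPXR luciferase reporter assay, 2,000 cells per well, rested 5hr at 37 C before compound addition in DMSO, then 24 hr at 37 C. One-Glo reagent was added and luminescence read after 30 min at room temperature.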

The target in test [19] is Nuclear receptor subfamily 1 group I member 2 (Homo sapiens) (UniProt O75469). The test can be described thus: CYP3A4 induction through human pregnane X receptor (PXR) by small molecules, qHTS assay (AID 1346984). Note: nearly all actives have a fitted effect of over 40% in size. The procedure, abridged:
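HepG2-derived DPX-2 line carrying PXR plus a CYP3A4-promoter luciferase reporter; cells plated 5 hr, compound-exposed 24 hr at 37C. CYP3A4 activity probed with 3uM (final) Luciferin-IPA for 3hr, then luciferase read after One-Glo.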

Each structure is given as a SMILES string. Unmarked numbers belong to inactive results. Results filed as inconclusive are left out. Calls of active or inactive are those of the source. Unless noted, calls come from the whole dose curve; as a rule, active = well fitted curve in the direction sought with a large enough effect in the repeat runs; inconclusive = weak or mixed curves; inactive = no such curve, though single readings can be large; an effect the other way counts as inactive or inconclusive.
% is set by controls: 0 for no effect and ±100 for the full control effect.

Sequence of Thyrotropin-releasing hormone receptor (Homo sapiens) (P34981 whole entry, looked up): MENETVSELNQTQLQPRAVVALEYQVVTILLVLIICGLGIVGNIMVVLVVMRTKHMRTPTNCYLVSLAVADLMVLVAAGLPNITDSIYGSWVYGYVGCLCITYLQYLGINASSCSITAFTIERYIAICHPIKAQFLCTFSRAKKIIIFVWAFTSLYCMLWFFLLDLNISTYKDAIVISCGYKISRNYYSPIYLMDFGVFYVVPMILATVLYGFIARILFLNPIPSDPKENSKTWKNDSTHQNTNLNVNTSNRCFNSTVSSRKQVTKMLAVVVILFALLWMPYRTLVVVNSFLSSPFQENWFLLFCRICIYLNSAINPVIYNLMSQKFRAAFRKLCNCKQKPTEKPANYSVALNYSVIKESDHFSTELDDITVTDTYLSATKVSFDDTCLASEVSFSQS
Sequence of Thyrotropin receptor (Homo sapiens) (P16473 whole entry, looked up): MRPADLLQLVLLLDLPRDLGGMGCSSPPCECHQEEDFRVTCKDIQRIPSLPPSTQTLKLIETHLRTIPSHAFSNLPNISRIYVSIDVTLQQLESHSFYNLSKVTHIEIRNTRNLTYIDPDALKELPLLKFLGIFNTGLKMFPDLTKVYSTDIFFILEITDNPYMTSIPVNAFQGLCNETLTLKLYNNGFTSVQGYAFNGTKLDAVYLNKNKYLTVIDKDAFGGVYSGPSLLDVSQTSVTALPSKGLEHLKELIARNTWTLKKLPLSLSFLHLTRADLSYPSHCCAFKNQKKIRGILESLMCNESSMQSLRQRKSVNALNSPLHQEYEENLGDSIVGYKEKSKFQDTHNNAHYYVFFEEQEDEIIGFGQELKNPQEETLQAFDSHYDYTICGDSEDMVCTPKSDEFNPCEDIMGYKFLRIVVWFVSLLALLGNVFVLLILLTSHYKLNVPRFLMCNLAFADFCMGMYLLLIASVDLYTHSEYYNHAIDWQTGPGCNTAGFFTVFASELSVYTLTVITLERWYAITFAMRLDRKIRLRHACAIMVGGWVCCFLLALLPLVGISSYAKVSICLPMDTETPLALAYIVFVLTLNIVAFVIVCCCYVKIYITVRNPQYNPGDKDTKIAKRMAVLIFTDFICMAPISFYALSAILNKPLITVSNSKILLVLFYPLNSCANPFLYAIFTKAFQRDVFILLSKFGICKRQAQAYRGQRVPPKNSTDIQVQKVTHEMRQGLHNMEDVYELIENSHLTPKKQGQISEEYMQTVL
Sequence of Nuclear receptor subfamily 1 group I member 2 (Homo sapiens) (O75469 whole entry, looked up): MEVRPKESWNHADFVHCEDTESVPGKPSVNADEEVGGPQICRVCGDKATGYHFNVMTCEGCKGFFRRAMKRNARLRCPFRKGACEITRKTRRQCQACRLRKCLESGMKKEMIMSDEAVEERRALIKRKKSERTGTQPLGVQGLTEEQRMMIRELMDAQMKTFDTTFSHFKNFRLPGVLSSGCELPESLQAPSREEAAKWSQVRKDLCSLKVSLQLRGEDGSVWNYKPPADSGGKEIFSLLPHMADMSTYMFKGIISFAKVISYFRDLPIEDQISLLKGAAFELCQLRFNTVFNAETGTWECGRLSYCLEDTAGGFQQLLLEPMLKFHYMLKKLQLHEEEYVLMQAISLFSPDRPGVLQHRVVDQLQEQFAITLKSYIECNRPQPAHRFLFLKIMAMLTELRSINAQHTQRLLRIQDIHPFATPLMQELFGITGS
Sequence of Progesterone receptor (Homo sapiens) (P06401 whole entry, looked up): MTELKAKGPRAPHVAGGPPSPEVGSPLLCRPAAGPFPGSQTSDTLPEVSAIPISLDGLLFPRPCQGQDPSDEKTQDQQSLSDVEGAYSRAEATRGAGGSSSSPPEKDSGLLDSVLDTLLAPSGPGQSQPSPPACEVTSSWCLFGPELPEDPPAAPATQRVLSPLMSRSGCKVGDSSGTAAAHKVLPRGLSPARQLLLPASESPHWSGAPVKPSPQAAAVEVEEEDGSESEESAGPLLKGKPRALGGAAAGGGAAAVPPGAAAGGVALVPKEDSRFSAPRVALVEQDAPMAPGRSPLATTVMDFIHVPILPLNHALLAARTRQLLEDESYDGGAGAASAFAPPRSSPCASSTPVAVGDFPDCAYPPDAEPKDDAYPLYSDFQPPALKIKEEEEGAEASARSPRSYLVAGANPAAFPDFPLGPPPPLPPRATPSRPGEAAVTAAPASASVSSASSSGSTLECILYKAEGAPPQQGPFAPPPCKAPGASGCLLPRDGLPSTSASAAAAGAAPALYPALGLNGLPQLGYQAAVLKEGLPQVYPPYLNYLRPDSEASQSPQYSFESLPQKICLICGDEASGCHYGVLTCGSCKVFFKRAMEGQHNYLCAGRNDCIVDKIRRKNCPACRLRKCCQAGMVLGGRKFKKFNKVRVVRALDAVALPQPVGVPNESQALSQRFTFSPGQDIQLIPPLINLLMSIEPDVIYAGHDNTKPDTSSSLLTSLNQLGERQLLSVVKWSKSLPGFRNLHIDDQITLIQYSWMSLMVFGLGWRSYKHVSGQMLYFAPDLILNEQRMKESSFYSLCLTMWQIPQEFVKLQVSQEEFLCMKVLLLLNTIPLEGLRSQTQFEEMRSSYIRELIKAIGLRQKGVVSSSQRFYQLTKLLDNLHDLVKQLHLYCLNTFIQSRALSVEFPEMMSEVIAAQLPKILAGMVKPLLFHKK
Sequence of Nuclear receptor subfamily 1 group I member 2 (Rattus norvegicus) (Q9R1A7 whole entry, looked up): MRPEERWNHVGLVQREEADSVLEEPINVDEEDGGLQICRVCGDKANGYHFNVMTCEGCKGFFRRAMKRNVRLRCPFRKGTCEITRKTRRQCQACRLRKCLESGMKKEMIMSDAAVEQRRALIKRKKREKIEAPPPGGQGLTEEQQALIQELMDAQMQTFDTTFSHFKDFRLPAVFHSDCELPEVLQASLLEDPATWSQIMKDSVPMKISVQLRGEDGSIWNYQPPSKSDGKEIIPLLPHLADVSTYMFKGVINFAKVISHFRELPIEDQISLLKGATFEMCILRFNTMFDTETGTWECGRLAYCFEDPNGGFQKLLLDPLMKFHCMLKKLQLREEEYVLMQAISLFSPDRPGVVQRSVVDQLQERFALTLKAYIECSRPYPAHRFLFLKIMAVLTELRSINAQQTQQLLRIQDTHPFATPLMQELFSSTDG

For `O=C1Cc2cc(Cl)ccc2N1`, the Potency entry in test [1], in test [2], in test [3], in test [4], in [5] and in test [6] was “inactive” each time. The Potency entry in test [7], in test [8], in test [9], in [11], in [12] and in [13] was “inactive” throughout. The Potency result in test [14], in test [15], in test [16] and in test [17] was “inactive” throughout. Besides, in test [10], the call was inactive.
As for `CCCCCCCCCCC(=O)O`, the Potency result in test [1], in [2], in [3], in test [4], in [5] and in test [6] was “inactive” each time. For the same compound, the Potency entry in test [7], in test [8], in [9], in test [11], in test [13] and in [15] was “inactive” throughout. Also, the Potency result in test [16] was “inactive”. The call in test [10] was inactive.
For `C=C(C)CCCC(C)CCO` (centres undefined), the Potency entry in test [1], in [2], in test [3], in test [4], in test [5] and in test [6] was “inactive” throughout. The Potency result in [7], in [8], in [9], in test [11], in test [12] and in [13] was “inactive” each time. The Potency result in test [14], in test [15] and in [16] was “inactive” throughout. In addition, the call in test [10] was inactive. Further, the Potency in test [17] is 54.5 µM (active).
In the case of `CC1=C(CC=O)C(C)(C)CCC1`, the Potency result in [1], in [2], in test [3], in test [4], in test [5] and in test [6] was “inactive” in each case. Also, the Potency entry in [7], in [8], in test [9], in test [11], in test [13] and in [14] was “inactive” each time. The Potency entry in test [15] and in test [16] was “inactive” in each case. Besides, the call in test [10] was inactive. For the same compound, the Potency in test [17] was 24.3 µM (active).
As to `NC(=O)c1ccncc1`, the Potency entry in test [1], in test [2], in test [3], in test [4], in test [5] and in test [6] was “inactive” throughout. The Potency entry in test [7], in test [8], in test [9], in test [11], in test [13] and in test [14] was “inactive” in each case. Further, the Potency entry in test [15], in test [16] and in test [17] was “inactive” in each case. Besides, in [10], the call was inactive.
With `c1csc(SSc2cccs2)c1`, the Potency result in [1], in test [2], in [3], in test [7], in test [8] and in test [9] was “inactive” in each case. In addition, the Potency result in [13] and in [16] was “inactive” each time. Further, the Potency in [4] was 8.63 µM (active); in [5], 9.69 µM (active); in test [6] it was 9.69 µM (active); in test [12], 27.3 µM (active); in test [14] it was 34.4 µM (active); in test [17], 9.69 µM (active).
For the compound `CCCCCCC(C)(C)C(=O)O`, the Potency entry in test [1], in test [2], in [3], in test [4], in [5] and in test [6] was “inactive” each time. Moreover, the Potency result in [7], in test [8], in test [9], in [11], in [12] and in [13] was “inactive” each time. For the same compound, the Potency result in test [14], in [15] and in [16] was “inactive” in each case. The compound was classed as inactive in [10]. Further, in test [17], the Potency was 48.6 µM (active).
For the compound `CCn1cc(C(=O)O)c(=O)c2cc(F)c(N3CCNCC3)cc21`, the Potency result in test [1], in test [2], in [3], in test [4], in test [5] and in test [6] was “inactive” in each case. In addition, the Potency entry in test [7], in test [9], in test [11], in [12], in [13] and in test [15] was “inactive” each time. Also, the Potency result in test [16], in test [17] and in [19] was “inactive” in each case. Moreover, in [10], the outcome was inactive. Further, in test [18], the max activation was 7.46%.
`CC(=O)Oc1ccc([N+](=O)[O-])cc1CCl`: the Potency entry in [1], in test [3], in test [4], in test [5], in test [6] and in test [7] was “inactive” throughout. The Potency entry in test [8], in test [9], in test [11], in test [13], in [15] and in test [17] was “inactive” in each case. Also, the Potency in test [2] is 48.6 µM (active); in test [14], 30.6 µM (active); in [16], 27.3 µM (active). Also, the compound was called inactive in test [10].
